Source: PubChem BioAssay AID1159580 (chemical genetic matrix, 2015)
The campaign covered roughly 5,500 compounds. About 2,000 (36%) were called active. Inconclusive results (about 18%) are left out. No stated cut-off is given here; in the data, active means normalized growth mostly below about 0.91 (no sharp cut-off); inconclusive means no clear call, values can overlap the other calls; inactive means mostly above about 0.92. Some of the results follow.

Experiment: chemical genetic growth profiling, strain panel (AID 1159580);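 further: tested at 20 µM; growth read once vehicle control cultures reached saturation at 30 °C; 1 = growth at the plate median or of vehicle wells; lower values mean less growth of the strain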
Conditions: S. cerevisiae deletion strains, growth OD

Measured: normalized growth

Cc1oc(-c2ccc(Cl)cc2)cc1C(=O)N1CCN(c2ccc(C(F)(F)F)cn2)CC1
inactive: locus YAR019C, strain CDC15, active compounds read low 0.977 | locus YBL105C, strain PKC1, active compounds read low 0.972 | locus YBR135W, strain CKS1, active compounds read low 0.97 | locus YBR136W, strain MEC1, active compounds read low 0.963 | locus YBR160W, strain CDC28, active compounds read low 0.969 | locus YDL017W, strain CDC7, active compounds read low 0.978 | locus YDL028C, strain MPS1, active compounds read low 0.974 | locus YDL101C, strain DUN1, active compounds read low 0.983 | locus YDL108W, strain KIN28, active compounds read low 0.974 | locus YDL132W, strain cdc53, active compounds read low 0.982 | locus YDL214C, strain PRR2, active compounds read low 0.908 | locus YDR052C, strain DBF4, active compounds read low 0.982 | locus YDR054C, strain cdc34, active compounds read low 0.969 | locus YDR226W, strain ADK1, active compounds read low 0.972 | locus YDR477W, strain SNF1, active compounds read low 0.925 | locus YER123W, strain YCK3, active compounds read low 0.926 | locus YER133W, strain GLC7, active compounds read low 0.938 | locus YFL009W, strain cdc4, active compounds read low 0.967 | locus YFL029C, strain CAK1, active compounds read low 0.986 | locus YFR003C, strain YPI1, active compounds read low 0.974 | locus YFR019W, strain FAB1, active compounds read low 0.992 | locus YFR028C, strain CDC14, active compounds read low 0.976 | locus YGR040W, strain KSS1, active compounds read low 0.929 | locus YGR052W, strain FMP48, active compounds read low 0.959 | locus YGR092W, strain DBF2, active compounds read low 0.874 | locus YHR079C, strain IRE1, active compounds read low 0.964 | locus YHR082C, strain KSP1, active compounds read low 0.966 | locus YHR205W, strain SCH9, active compounds read low 0.883 | locus YIL147C, strain SLN1, active compounds read low 0.979 | locus YJL095W, strain BCK1, active compounds read low 0.905 | locus YJL128C, strain PBS2, active compounds read low 0.918 | locus YJL157C, strain FAR1, active compounds read low 0.944 | locus YJR016C, strain ILV3, active compounds read low 0.979 | locus YJR066W, strain TOR1 (second series), active compounds read low 0.975 | locus YJR066W, strain TOR1, active compounds read low 0.9 | locus YKL048C, strain ELM1, active compounds read low 0.976 | locus YKL067W, strain YNK1, active compounds read low 0.907 | locus YKL101W, strain HSL1, active compounds read low 0.94 | locus YKL193C, strain SDS22, active compounds read low 0.97 | locus YKL203C, strain TOR2, active compounds read low 1 | locus YLR113W, strain HOG1, active compounds read low 0.893 | locus YLR133W, strain CKI1, active compounds read low 0.929 | locus YLR403W, strain SFP1, active compounds read low 0.94 | locus YML070W, strain DAK1, active compounds read low 0.951 | locus YMR001C, strain CDC5, active compounds read low 0.989 | locus YMR205C, strain PFK2 (second series), active compounds read low 0.937 | locus YMR277W, strain FCP1, active compounds read low 0.975 | locus YNL006W, strain LST8, active compounds read low 0.981 | locus YNL020C, strain ARK1, active compounds read low 0.933 | locus YNL161W, strain CBK1, active compounds read low 0.975 | locus YNL183C, strain NPR1, active compounds read low 0.95 | locus YNL207W, strain RIO2, active compounds read low 0.973 | locus YNL222W, strain SSU72, active compounds read low 0.981 | locus YNL307C, strain MCK1 (second series), active compounds read low 0.944 | locus YOL078W, strain AVO1, active compounds read low 0.981 | locus YOL136C, strain PFK27, active compounds read low 0.961 | locus YOR061W, strain CKA2, active compounds read low 0.873 | locus YOR119C, strain RIO1, active compounds read low 0.929 | locus YOR231W, strain MKK1, active compounds read low 0.96 | locus YOR329C, strain SCD5, active compounds read low 0.982 | locus YPL031C, strain PHO85, active compounds read low 0.936 | locus YPL153C, strain RAD53, active compounds read low 0.948 | locus YPL204W, strain HRR25, active compounds read low 0.936 | locus YPL209C, strain IPL1, active compounds read low 0.983 | locus YPL256C, strain CLN2, active compounds read low 0.909 | locus YPR025C, strain CCL1, active compounds read low 0.975 | locus YPR106W, strain ISR1, active compounds read low 0.972 | locus YPR111W, strain DBF20, active compounds read low 0.955 | strain NNK1, active compounds read low 0.97 | strain TSCII, active compounds read low 0.98
active: locus YHR030C, strain SLT2, active compounds read low 0.682
